Each structure is given as a SMILES string. Where “and” joins values, the source holds several entries; their conditions need not be identical. Equal values may be shown once. Compounds without any hit were thinned out: in the full panel of roughly 79,000, 15% have a hit. A number with no mark means an inactive call. Calls of active or inactive are those of the source. No stated cut-off is given here; in the data, active means growth inhibition above about 70%; inactive means the rest.

Experiment [1] is described as follows: NCI Yeast Anticancer Drug Screen. Data for the rad50 strain (AID 155).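 Further: 0% = growth of vehicle-only cultures of the same strain.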 The note with it: S. cerevisiae rad50 strain growth inhibition; at 50.0 µM; active compounds read high. The gist of the method:
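Compounds were tested on a yeast strain with an engineered DNA damage repair alteration; the reported value is growth inhibition normalised to vehicle treatment.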

A short description of experiment [2]: NCI Yeast Anticancer Drug Screen. Data for the mec2-1 strain (AID 157). The conditions noted are these: S. cerevisiae mec2-1 strain, at 50.0 µM, active compounds read high. A digest of the protocol: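 Strain: mec2-1 (DNA repair/cell cycle alteration). Compound exposure, then growth measured; inhibition expressed relative to vehicle.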
A short description of experiment [3]: NCI Yeast Anticancer Drug Screen. Data for the sgs1 mgt1 strain (AID 161).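 Further: 0% = growth of cultures given vehicle only.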 The conditions noted are these: S. cerevisiae sgs1 mgt1 strain, at 50.0 µM, active compounds read high. A digest of the protocol:
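Read-out: growth inhibition vs vehicle controls. Cells: mutant yeast strain deficient in DNA damage repair.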

A short description of experiment [4]: NCI Yeast Anticancer Drug Screen. Data for the cln2 rad14 strain (AID 165).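 Further: 0% = growth equal to vehicle treated cultures.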 The note with it: S. cerevisiae cln2 rad14 strain, at 50.0 µM, active compounds read high. A digest of the protocol: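 Compounds are applied to the cln2 rad14 yeast strain, and growth is then compared with that of vehicle-treated cultures to give inhibition.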
A short description of experiment [5]: NCI Yeast Anticancer Drug Screen. Data for the bub3 strain (AID 167). The note with it: S. cerevisiae bub3 mutant strain, at 50.0 µM, active compounds read high. The gist of the method:
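Growth of a checkpoint-deficient yeast mutant is measured after compound exposure. Values represent inhibition relative to vehicle.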

A short description of experiment [6]: NCI Yeast Anticancer Drug Screen. Data for the mlh1 rad18 strain (AID 175). The note with it: S. cerevisiae mlh1 rad18 strain growth inhibition; at 50.0 µM; active compounds read high. A digest of the protocol:
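Read-out is yeast growth inhibition, calculated against vehicle-only controls. The compound was applied to a strain engineered with DNA damage repair alterations.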

With `CN(C)/N=C(\CCN1CCCC1)CC(c1ccccc1)c1c(O)c2ccccc2oc1=O` (stereo not given), the growth inhibition in experiment [1] was 55%; in experiment [2], 35.6%; in experiment [3] it was 63.1%; in experiment [4], 48%; in experiment [5], 49.9%; in experiment [6], 50.3%.

On to `CC(C)CCC(=O)c1ccoc1`, for which the growth inhibition is -2.45% in experiment [1]; -9.95% in experiment [2]; -1.55% in experiment [3]; 3.65% in experiment [4]; 5.45% in experiment [5]; -28.6% in experiment [6].

For `ClCc1cccc2ccccc12`, the growth inhibition was -28.7% in experiment [1]; -4.7% in experiment [2]; -26.1% in experiment [3]; -6.05% in experiment [4]; -7.6% in experiment [5]; -39% in experiment [6].

Take `CC1(c2ccccc2)CCC(=O)NC1=O` (stereo not given): the growth inhibition in experiment [1] is 7.2%; in experiment [2] it was 19.6%; in experiment [3], 14.6%; in experiment [4], 32.5%; in experiment [5], 7.85%; in experiment [6], 38.6%.

Consider `C(=C/P(c1ccccc1)c1ccccc1)/P(c1ccccc1)c1ccccc1`, for which the growth inhibition in experiment [1] is 4.05%; in experiment [2], 8.95%; in experiment [3], 1.9%; in experiment [4] it was -18.4%; in experiment [5], 2.75%; in experiment [6], 2.7%.

With `CN(Cc1ccccc1)CC(O)c1ccccc1Cl` (stereo not given), the growth inhibition in experiment [1] is -0.75%; in experiment [2] it was -2.7%; in experiment [3] it was 21.4%; in experiment [4] it was -28.2%; in experiment [5] it was 13.3%; in experiment [6], 25.1%.

On to `C[C@]12CCC(=O)C=C1CC[C@H]1[C@@H]3CCC(=O)[C@@]3(C)CC[C@@]12F`, for which the growth inhibition in experiment [1] is -2.35%; in experiment [2], -6.1%; in experiment [3], 2.25%; in experiment [4], -31.8%; in experiment [5], -3.7%; in experiment [6], -5.75%.

For `COc1ccc(C=C2C(=O)NC(=O)NC2=O)cc1OC`, the growth inhibition in experiment [1] is 10.7%; in experiment [2] it was -0.6%; in experiment [3], 22.2%; in experiment [4] it was 8.8%; in experiment [5], -11.8%; in experiment [6], 23.9%.

Consider `CC(=O)c1ccc(NC(O)C(Cl)(Cl)Cl)cc1` (stereo not given), for which the growth inhibition in experiment [1] was 5.75%; in experiment [2] it was 18.9%; in experiment [3] it was -0.25%; in experiment [4], -12.2%; in experiment [5], 18.8%; in experiment [6], 22.4%.

Turning to `C[As+](C)(C)c1cccc(N)c1`, the growth inhibition was -1.6% in experiment [1]; -6.6% in experiment [2]; -10.1% in experiment [3]; -14.8% in experiment [4]; -1% in experiment [5]; 0.45% in experiment [6].

Regarding `CN(C)C(=O)Oc1c(Cl)cc(S(=O)(=O)F)cc1Cl`, the growth inhibition in experiment [1] is 26.4%; in experiment [2], 0.8%; in experiment [3], 12.7%; in experiment [4] it was 12.8%; in experiment [5], 2.65%; in experiment [6] it was 12.4%.

On to `CCCCNC(c1ccc(OC)cc1)C(O)c1ccc(OC)cc1` (stereo not given), for which the growth inhibition in experiment [1] was 2.35%; in experiment [2], -17.3%; in experiment [3] it was -2.95%; in experiment [4] it was -25.6%; in experiment [5], 7.1%; in experiment [6], -14.1%.

`C/C=C/CC1(c2ccccc2)C(=O)NC(=S)NC1=O`: the growth inhibition in experiment [1] was 10.2%; in experiment [2], -15%; in experiment [3] it was 6.3%; in experiment [4] it was -42.3%; in experiment [5] it was -6%; in experiment [6] it was 5.9%.

In the case of `COC(=O)C1=CO[C@@H](C)[C@@H]2CN3CCc4c([nH]c5cc(OC)ccc45)[C@H]3C[C@H]12`, the growth inhibition in experiment [1] was -43.8%; in experiment [2], -32.6%; in experiment [3] it was -34%; in experiment [4], -30.1%; in experiment [5], -2.05%; in experiment [6], -41%.

In the case of `CCC[CH2][Sn]([CH2]CCC)([CH2]CCC)[CH2]CC[N+](C)(CCO)CCO.CS(=O)(=O)[O-]`, the growth inhibition in experiment [1] is 99.4% (active); in experiment [2], 99.2% (active); in experiment [3], 99.7% (active); in experiment [4] it was 99.3% (active); in experiment [5] it was 99.5% (active); in experiment [6] it was 99.2% (active).

On to `O=C(O)c1ccc([As](=O)(O)O)cc1`, for which the growth inhibition in experiment [1] is -16.6%; in experiment [2] it was 4.3%; in experiment [3] it was 17.3%; in experiment [4], -35.2%; in experiment [5] it was -18.8%; in experiment [6], -4.8%.

With `CS/C([S-])=N/N=C(C)C.CS/C([S-])=N/N=C(C)C.[Pt+2]`, the growth inhibition in experiment [1] was 9.1%; in experiment [2] it was 1.45%; in experiment [3] it was 0.7%; in experiment [4], -41.3%; in experiment [5], -0.8%; in experiment [6], -9.9%.

For `Cc1cc2n[se]nc2cc1C`, the growth inhibition in experiment [1] was 18.3%; in experiment [2] it was -9.15%; in experiment [3], 20.6%; in experiment [4], 6.3%; in experiment [5], -6.65%; in experiment [6], 21.7%.

`CCCC1(c2ccccc2)C(=O)NCNC1=O`: the growth inhibition was -21.8% in experiment [1]; -30.4% in experiment [2]; -24.3% in experiment [3]; -12.2% in experiment [4]; -25.4% in experiment [5]; -25.1% in experiment [6].

Regarding `CC1(C)Cc2cccc(C=C(C#N)C#N)c2O1`, the growth inhibition was 6.9% in experiment [1]; 20.6% in experiment [2]; 3.25% in experiment [3]; -63.5% in experiment [4]; -6.85% in experiment [5]; -3.25% in experiment [6].

As for `O=C1NC(=O)C2(OC3c4ccccc4C=CN3C3=C2C(=O)CCC3)C(=O)N1` (stereo not given), the growth inhibition is 11.5% in experiment [1]; 1.8% in experiment [2]; -6.1% in experiment [3]; 52.4% in experiment [4]; 10.1% in experiment [5]; 7.4% in experiment [6].

Take `O=C1C(=O)c2ccccc2-c2ccccc21`: the growth inhibition in experiment [1] is 36.6% and 34.6%; in experiment [2], 31.1% and 18.2%; in experiment [3], 32.8% and 25.5%; in experiment [4] it was -6.65% and -35.9%; in experiment [5], 25.9% and 30.6%; in experiment [6] it was 5.35% and 9.6%.

Consider `CN(C)c1ccc(N=Nc2c([O-])ccc3ccccc23)cc1.[C-]#[O+].[C-]#[O+].[Ir]`, for which the growth inhibition in experiment [1] was -7.05%; in experiment [2], -14.2%; in experiment [3], -30.2%; in experiment [4] it was 34%; in experiment [5], -10.2%; in experiment [6], -4.7%.

Consider `O=C([CH-]C(=O)C(F)(F)F)c1ccco1.O=C([CH-]C(=O)C(F)(F)F)c1ccco1.O=C([CH-]C(=O)C(F)(F)F)c1ccco1.[Ru+3]`, for which the growth inhibition is 8.2% in experiment [1]; -11% in experiment [2]; -19.6% in experiment [3]; -11.6% in experiment [4]; 1.95% in experiment [5]; 11.7% in experiment [6].

In the case of `NC(=O)c1ccc([As](=O)(O)O)cc1[N+](=O)[O-]`, the growth inhibition is -2% in experiment [1]; 3.85% in experiment [2]; 5.05% in experiment [3]; -47.8% in experiment [4]; -6.9% in experiment [5]; -10.6% in experiment [6].

For the compound `N.N.N.N.[Co+3].[O-][Cl+3]([O-])([O-])[O-].[OH3+].[OH3+]`, the growth inhibition is -25.4% in experiment [1]; -1.15% in experiment [2]; -22.3% in experiment [3]; 13.9% in experiment [4]; -6% in experiment [5]; -13.6% in experiment [6].

In the case of `CN(C)c1ccc2c(c1)Cc1ccccc1-2`, the growth inhibition is 1% in experiment [1]; -8.65% in experiment [2]; 18.2% in experiment [3]; -24.1% in experiment [4]; 44% in experiment [5]; -25.8% in experiment [6].

`CC1(C)CCC(C)(C)c2c1ccc(O)c2Cc1c(O)ccc2c1C(C)(C)CCC2(C)C`: the growth inhibition was 3.55% in experiment [1]; -30.8% in experiment [2]; -39% in experiment [3]; -17.2% in experiment [4]; -41.2% in experiment [5]; -6.8% in experiment [6].

Turning to `c1ccc(-c2ccc([As](c3ccccc3)c3ccccc3)cc2)cc1`, the growth inhibition in experiment [1] is 11.4%; in experiment [2], 4.5%; in experiment [3], 19.6%; in experiment [4], 3.85%; in experiment [5] it was 7.6%; in experiment [6], 11.8%.

With `O=C(COc1ccc(Cl)c(Cl)c1)Nc1cccc(S(=O)(=O)F)c1`, the growth inhibition was 29.4% in experiment [1]; 10.4% in experiment [2]; -2.45% in experiment [3]; -10.8% in experiment [4]; 13.1% in experiment [5]; 19.4% in experiment [6].

Turning to `NC(Cc1cnc[nH]1)C(=O)NC(Cc1cnc[nH]1)C(=O)O` (stereo not given), the growth inhibition in experiment [1] was -5.1%; in experiment [2], 9%; in experiment [3] it was -1.5%; in experiment [4] it was 10.6%; in experiment [5] it was 4.45%; in experiment [6], 7.6%.

As for `CN1CCC2CC(=O)NC1(C)C2(C)C` (stereo not given), the growth inhibition in experiment [1] is 13.2%; in experiment [2], 2.05%; in experiment [3], 17.9%; in experiment [4], 4.5%; in experiment [5], -2.2%; in experiment [6], 11.9%.

`CC12CCC3C(CC=C4CC(=O)CCC43CCO)C1CCC2Oc1ccccc1` (stereo not given): the growth inhibition in experiment [1] was 5.3%; in experiment [2] it was -11.9%; in experiment [3], -2.45%; in experiment [4], 16.4%; in experiment [5] it was 23.7%; in experiment [6] it was 13.3%.

On to `O=C(COc1ccc(Cl)c(Cl)c1)Nc1ccc[n+](Cc2c(Cl)cccc2S(=O)(=O)F)c1`, for which the growth inhibition in experiment [1] was 14.8%; in experiment [2] it was 22.1%; in experiment [3], -17.7%; in experiment [4] it was 39.9%; in experiment [5] it was -1.5%; in experiment [6], 5.35%.

Regarding `COc1cc2c(c(OC)c1OC)-c1ccc(O)c(=O)cc1[C@@H](NC(C)=O)CC2`, the growth inhibition was 24% and 43.6% in experiment [1]; 1.95% and 34.6% in experiment [2]; 54.9% in experiment [3]; 35.5% in experiment [4]; 62.5% in experiment [5]; 22.9% and -13.1% in experiment [6].

The values are drawn from PubChem BioAssay (NCI).
